Assay results as given in PubChem BioAssay (NCATS).
Inconclusive results are not listed. Activity calls are given as the source filed them. Calls follow the shape of the dose curve; as a rule, active = well fitted curve in the direction sought with a large enough effect; inconclusive = small, poorly fitted or top-dose-only effect, or another doubt; inactive = no such curve, though single readings can be large; an effect the other way counts as inactive or inconclusive.

Target: Ubiquitin carboxyl-terminal hydrolase 1 (Homo sapiens) (UniProt O94782)
Sequence (O94782 whole entry, looked up): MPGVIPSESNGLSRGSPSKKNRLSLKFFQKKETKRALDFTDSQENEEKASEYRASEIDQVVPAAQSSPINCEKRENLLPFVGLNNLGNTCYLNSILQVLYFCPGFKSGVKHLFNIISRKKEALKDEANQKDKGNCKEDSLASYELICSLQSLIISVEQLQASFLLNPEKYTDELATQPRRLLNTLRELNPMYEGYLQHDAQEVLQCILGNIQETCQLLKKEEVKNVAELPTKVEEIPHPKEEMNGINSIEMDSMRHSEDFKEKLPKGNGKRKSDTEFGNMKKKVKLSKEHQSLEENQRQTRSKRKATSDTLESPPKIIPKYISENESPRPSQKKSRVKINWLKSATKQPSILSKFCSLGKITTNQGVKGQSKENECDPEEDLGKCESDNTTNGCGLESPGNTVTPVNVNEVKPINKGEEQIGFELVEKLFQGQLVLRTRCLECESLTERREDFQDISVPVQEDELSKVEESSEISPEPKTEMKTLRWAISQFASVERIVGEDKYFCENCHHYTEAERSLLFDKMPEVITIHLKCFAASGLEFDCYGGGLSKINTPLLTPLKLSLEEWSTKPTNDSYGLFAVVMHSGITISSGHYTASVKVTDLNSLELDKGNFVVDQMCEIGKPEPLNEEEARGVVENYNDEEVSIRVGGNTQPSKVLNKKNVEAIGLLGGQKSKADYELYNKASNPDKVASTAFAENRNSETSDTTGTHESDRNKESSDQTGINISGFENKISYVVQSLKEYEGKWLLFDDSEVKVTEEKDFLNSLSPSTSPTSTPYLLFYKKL
Test: Inhibitors of USP1/UAF1: Pilot qHTS (AID 504865);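 also: rhodamine fluorescence freed from ubiquitin-rhodamine substrate followed over time; top concentration of the series differs between compounds; nearly all actives have a fitted effect of over 35% in size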
Conditions: purified USP1/UAF1, Ub-rhodamine cleavage fluorescence; series mostly up to 54.9 µM; activity change, negative = inhibition: at the top concentration
How it was run: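 USP1/UAF1 complex at 1 nM preincubated 15 min at room temperature with compound, then Ub-Rho substrate added at 150 nM final. Fluorescence (480/540 nm) read kinetically in 50 mM HEPES pH 7.8, 0.5 mM EDTA, 1 mM TCEP, 0.1 mg/ml BSA, 0.01% Tween-20.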
% is scaled to controls: 0 for no effect and ±100 for the full control effect.

Activity change, negative = inhibition, inactive:
Cc1cnc(CNc2cc(-c3c(C)noc3C)ncn2)cn1 -10.4%
COc1ccc(CNc2ncncc2-c2ccoc2)c(OC)c1 -10.9%
Cc1cnc(CNc2nc(-c3ccc4c(c3)OCO4)nc3ccccc23)cn1 -8.2% [at 114 µM]

System: not listed separately
Test: Primary qHTS for small molecule stabilizers of the endoplasmic reticulum resident proteome: Secreted ER Calcium Modulated Protein (SERCaMP) assay (AID 1508630)
Conditions: SH-SY5Y GLuc-SERCaMP (Gaussia luciferase released on ER calcium loss) secretion, thapsigargin, luminescence; series mostly up to 38.4 µM; activity change, negative = inhibition: at the top concentration
How it was run: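 GLuc-SERCaMP-expressing SH-SY5Y cells, pretreated 16 h with compound, are challenged with thapsigargin to empty ER calcium stores; after 4 h, coelenterazine is added directly to the medium and luminescence is imaged.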

Activity change, negative = inhibition, inactive:
O=S(=O)(c1ccccc1)N1CCC2(CCCN(Cc3nccs3)C2)CC1 -1.02%
Cc1cnc(CNc2cc(-c3c(C)noc3C)ncn2)cn1 39.6%
N#Cc1cccc(NC(=O)N2CCCC3(CCN(C(=O)c4csnn4)CC3)C2)c1 13.7%
COc1ncc2nc(CCc3ccccc3)c(=O)n(Cc3ccc(F)cc3)c2n1 -13.5%
O=C(c1cnccn1)N1CCC2(CC1)CN(Cc1cc(C(F)(F)F)cc(C(F)(F)F)c1)C2 40.4%
O=c1c(-c2ccc(F)c(F)c2)nc2cncnc2n1Cc1ccc(F)cc1 -12.9%
Cn1cccc1C(=O)N1CCC2(CCCN(c3ccccn3)C2)CC1 -4.43%
COc1ncc2nc(-c3ccc(F)cc3)c(=O)n(CCC#N)c2n1 7.07%
N#Cc1cccc(NC(=O)N2CCCC3(CCN(C(=O)c4cccc(F)c4)CC3)C2)c1 -29.5%
O=C(c1cnccn1)N1CCC2(CCCN(Cc3nccs3)C2)CC1 7.8%
Cn1cccc1C(=O)N1CCC2(CCN(Cc3nccs3)CC2)CC1 -6.6%
COc1ccc(-c2nc3cnc(N4CCN(C)CC4)nc3n(CCC#N)c2=O)cc1 4.64%
COc1ccc(CNc2ncncc2-c2ccoc2)c(OC)c1 -0.137%
N#Cc1ccc(CN2CCCC3(CCN(S(=O)(=O)c4ccccc4)CC3)C2)cc1 -8.07%
O=S(=O)(c1ccccc1)N1CCC2(CCCN(Cc3ccncc3)C2)CC1 -26.2%
